Assay results reported in PubChem BioAssay (NCATS).
Results filed as inconclusive are left out. The source made the active and inactive calls. Unless noted, calls come from the whole dose curve; as a rule, active = well fitted curve in the direction sought with a large enough effect; inconclusive = small, poorly fitted or top-dose-only effect, or another doubt; inactive = no such curve, though single readings can be large; an effect the other way counts as inactive or inconclusive.

Experiments:
[1] = target: Pyruvate kinase PKM (Homo sapiens) (UniProt P14618); experiment: qHTS Assay for Activators of Human Muscle Pyruvate Kinase (AID 954; active = well fitted curve in the direction sought with a large enough effect, not every such curve was filed as active); settings: purified human muscle pyruvate kinase, luciferase-coupled luminescence, 1 h; series mostly up to 57.5 µM
Sequence of Pyruvate kinase PKM (Homo sapiens) (P14618 whole entry, looked up): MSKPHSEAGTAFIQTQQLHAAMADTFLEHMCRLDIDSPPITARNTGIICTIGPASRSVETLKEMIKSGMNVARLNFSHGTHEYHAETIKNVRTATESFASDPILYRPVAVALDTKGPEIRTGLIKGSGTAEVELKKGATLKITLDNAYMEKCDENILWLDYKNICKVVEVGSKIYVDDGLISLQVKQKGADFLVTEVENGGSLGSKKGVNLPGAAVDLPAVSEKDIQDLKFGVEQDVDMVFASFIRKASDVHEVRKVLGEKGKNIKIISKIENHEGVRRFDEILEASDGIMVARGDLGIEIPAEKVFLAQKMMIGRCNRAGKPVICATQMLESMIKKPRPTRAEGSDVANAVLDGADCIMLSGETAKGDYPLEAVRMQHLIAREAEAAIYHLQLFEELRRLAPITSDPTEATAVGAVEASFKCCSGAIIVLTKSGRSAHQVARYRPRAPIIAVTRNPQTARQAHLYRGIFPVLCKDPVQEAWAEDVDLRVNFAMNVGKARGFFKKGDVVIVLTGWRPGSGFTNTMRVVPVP
Summary of the method: (§1)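 A coupled luminescent readout tracked ATP made from ADP by purified PKM2. Final conditions included 0.1 nM enzyme, PEP and ADP at 0.5 and 0.1 mM, pH 7.2 imidazole buffer with BSA, and a one-hour room-temperature reaction.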

[2] = MultiTox-Fluor Cytotoxicity Assay - LYMP1-002 - Live Cells (AID 955); settings: LYMP1-002 lymphoblastoid live-cell protease fluorescence viability; series mostly up to 46.1 µM;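 note: cells exposed to compound for 16 hours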; note: potency is the fitted concentration of half-maximal effect
Summary of the method: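 Cells were seeded at 2500 per well and incubated 5 hr. Compounds were then added for 16 hr at 37 C, followed by MultiTox-Fluor reagent for 60 min at room temperature and fluorescence reading of viable-cell protease signal.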

[3] = MultiTox-Fluor Cytotoxicity Assay - LYMP1-002 - Dead Cells (AID 960); settings: LYMP1-002 lymphoblastoid cells, dead-cell protease fluorescence; series mostly up to 46.1 µM; note: nearly all actives have a fitted effect of over 60% in size; note: potency is the fitted concentration of half-maximal effect
Summary of the method: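 Cells were plated, rested 5 hr, then treated with compound dilution series for 16 hr at 37 C. After adding substrate reagent and 60 min at room temperature, dead-cell protease fluorescence gave concentration-response curves fitted by the Hill equation.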

[4] = MultiTox-Fluor Cytotoxicity Assay - LYMP1-003 - Live Cells (AID 962); settings: LYMP1-003 lymphoblastoid cells, MultiTox-Fluor live-cell protease fluorescence; series mostly up to 92.2 µM;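 note: cells exposed to compound for 16 hours at 37 °C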; note: potency is the fitted concentration of half-maximal effect
Summary of the method: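 Acute cytotoxicity is scored as a drop in live-cell protease activity in human lymphoblastoid LYMP1-003 cells after 16 hr compound exposure at 37 C. AC50 values come from Hill-equation modelling of concentration-response data.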

[5] = Cell Viability - LYMP1-003 - Assay at 24 hr (AID 963); settings: LYMP1-003 lymphoblastoid cell viability; series mostly up to 92.2 µM; note: potency is the fitted concentration of half-maximal effect
Summary of the method: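 Cytotoxicity is scored as a concentration-dependent fall in ATP-linked luciferase signal in human lymphoblastoid LYMP1-003 cells treated 24 hr at 37 C in complete culture medium.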

[6] = Cell Viability - LYMP1-003 - Assay at 40 hr (AID 964); settings: LYMP1-003 lymphoblastoid viability; series mostly up to 92.2 µM; note: nearly all actives have a fitted effect of over 60% in size; note: potency is the fitted concentration of half-maximal effect
Summary of the method: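 Luminescent ATP signal (CellTiter-Glo) served as the viability read-out after 40 hr compound treatment of human lymphoblastoid LYMP1-003 cells at 37 C. Decreases in ATP were fitted with the Hill equation to give AC50.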

[7] = Cell Viability - LYMP2-004 (AID 966); settings: LYMP2-004 lymphoblastoid cell viability, qHTS; series mostly up to 92.2 µM;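 note: cells exposed to compound for 24 h; nearly all actives have a fitted effect of over 65% in size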; note: potency is the fitted concentration of half-maximal effect
Summary of the method: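 qHTS cytotoxicity: human lymphoblastoid line, 24 hr compound treatment, 37 C, complete medium. Viability read as cellular ATP via luciferase luminescence; tetraoctylammonium bromide served as positive control.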

[8] = target: Pyruvate kinase (Leishmania mexicana) (UniProt Q27686); experiment: qHTS Validation Assay for Activators of Leishmania Mexicana Pyruvate Kinase (AID 959); settings: purified L. mexicana pyruvate kinase, enzyme activity; series mostly up to 57.5 µM
Sequence of Pyruvate kinase (Leishmania mexicana) (Q27686 2-499 E452W): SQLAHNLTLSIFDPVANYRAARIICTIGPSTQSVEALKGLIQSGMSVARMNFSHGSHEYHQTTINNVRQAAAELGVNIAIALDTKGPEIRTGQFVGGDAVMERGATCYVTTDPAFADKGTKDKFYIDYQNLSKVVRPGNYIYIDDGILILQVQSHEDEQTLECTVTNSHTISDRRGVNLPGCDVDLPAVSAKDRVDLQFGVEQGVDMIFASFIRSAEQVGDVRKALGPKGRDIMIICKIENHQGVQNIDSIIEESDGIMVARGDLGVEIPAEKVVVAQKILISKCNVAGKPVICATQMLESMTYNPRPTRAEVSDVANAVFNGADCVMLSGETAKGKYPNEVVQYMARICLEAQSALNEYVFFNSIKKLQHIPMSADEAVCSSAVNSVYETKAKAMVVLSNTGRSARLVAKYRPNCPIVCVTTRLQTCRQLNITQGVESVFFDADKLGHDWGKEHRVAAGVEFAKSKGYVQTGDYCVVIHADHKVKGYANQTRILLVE
Summary of the method: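 Compounds are tested as eight-point concentration series. Reactions contain 0.2 nM LmPYK E451W, 0.5 mM PEP, 0.1 mM ADP, 7 mM MgCl2 and 50 mM KCl at pH 7.2, run 1 h at room temperature, then read by PKLight luminescence.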

[9] = MultiTox-Fluor Cytotoxicity Assay - LYMP1-003 - Dead Cells (AID 961); settings: LYMP1-003 lymphoblastoid cells, dead-cell protease fluorescence; series mostly up to 92.2 µM;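 note: cells exposed to compound for 16 h at 37 °C; nearly all actives have a fitted effect of over 70% in size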
Summary of the method: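 Human lymphoblastoid LYMP1-003 cells (2500/well) were treated with compounds for 16 hr at 37 C in complete medium. Dead-cell protease release was read by bis-AAF-R110 fluorescence (Ex/Em 485/520). AC50 came from Hill fits, normalized to DMSO and 15 uM tetraoctylammonium bromide.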

[10] = target: Pyruvate kinase PKM (Homo sapiens) (UniProt P14618); experiment: qHTS Assay for Inhibitors of Human Muscle Pyruvate Kinase (AID 958); settings: purified human PKM enzyme activity
Summary of the method: as §1

Measured: Potency

COc1ccccc1N1CCN(CCCNc2cc(=O)n(C)c(=O)n2C)CC1
inactive: [1]

CCN(CC)CCOC(=O)c1ccc(N)cc1
inactive: [1]

CC1=C(/C=C/C(C)=C/C=C/C(C)=C/C(=O)Nc2ccc(O)cc2)C(C)(C)CCC1
inactive: [1]
active: [2] 25.1 µM | [3] 31.6 µM | [4] 50.1 µM | [5] 50.1 µM | [6] 39.8 µM | [7] 39.8 µM

O=c1cc(-c2ccc(O)cc2)oc2cc(O)cc(O)c12
inactive: [1] | [8] | [3] | [4] | [5] | [7]

O=C(O)Cc1cccc2ccccc12
inactive: [2] | [3] | [9] | [4] | [5] | [6] | [7]

O=C(O)CCc1nc(-c2ccccc2)c(-c2ccccc2)o1
inactive: [1]

COCCCCC(=NOCCN)c1ccc(C(F)(F)F)cc1
inactive: [1]

CC(=O)c1ccc(S(=O)(=O)NC(=O)NC2CCCCC2)cc1
inactive: [1] | [2] | [9] | [4] | [5] | [6] | [7]

O=c1c(-c2ccc(O)cc2)coc2cc(O)ccc12
inactive: [1] | [2] | [3] | [9] | [4] | [5] | [7]

CCN(CC)C(=O)c1ccc(O)c(OC)c1
inactive: [1]

O=C(O)c1cc(O)c2c(c1)C(=O)c1cccc(O)c1C2=O
inactive: [2] | [3] | [9] | [4] | [5] | [6] | [7]

O=C1NCC2(CCN(CCc3ccccc3)CC2)O1
inactive: [1]

O=c1[nH]cnc2c1ncn2[C@H]1CC[C@@H](CO)O1
inactive: [2] | [3] | [9] | [4] | [5] | [6] | [7]

O=c1c(O)c(-c2ccc(O)cc2)oc2cc(O)cc(O)c12
inactive: [2] | [3] | [9] | [4] | [5] | [6] | [7]

CC1(C)CCC2=C(O1)c1ccccc1C(=O)C2=O
inactive: [1]

COc1cccc(-c2cc(=O)c3ccccc3o2)c1N
active: [10] 15.8 µM
inactive: [1] | [8]

NCCS
inactive: [1]

C[N+](C)(C)CC(=O)O
inactive: [1]

Clc1ccc(Cn2c(CN3CCCC3)nc3ccccc32)cc1
inactive: [1]

CC(C)NCC(O)COc1cccc2[nH]ccc12 (stereo not given)
inactive: [1]

CCCCC1C(=O)N(c2ccccc2)N(c2ccccc2)C1=O
inactive: [1] | [2] | [3] | [9] | [4] | [5] | [6] | [7]

CC(C)(C)c1ccc(C(O)CCCN2CCC(C(O)(c3ccccc3)c3ccccc3)CC2)cc1 (stereo not given)
inactive: [1]

COc1ccc(Cc2nccc3cc(OC)c(OC)cc23)cc1OC
inactive: [1]

CCCNC(=O)NS(=O)(=O)c1ccc(Cl)cc1
inactive: [1] | [2] | [3] | [9] | [4] | [5] | [6] | [7]

CN(C)CCC(c1ccccc1)c1ccccn1 (stereo not given)
inactive: [2] | [3] | [9] | [4] | [5] | [6] | [7]

O=C1NC(=O)C(c2ccccc2)(c2ccccc2)N1
inactive: [1] | [2] | [9] | [4] | [5] | [6] | [7]

CC(=O)O[C@]1(C(C)=O)CC[C@H]2[C@@H]3C=C(Cl)C4=CC(=O)[C@@H]5C[C@@H]5[C@]4(C)[C@H]3CC[C@@]21C
inactive: [2] | [3] | [9] | [4] | [5] | [6]

CCN(CC)CCNC(=O)c1ccc(N)cc1
inactive: [1]

CCN1CCC[C@H]1CNC(=O)c1cc(S(N)(=O)=O)ccc1OC
inactive: [1]

CCn1cc(C(=O)O)c(=O)c2ccc(C)nc21
inactive: [2] | [3] | [9] | [4] | [5] | [6] | [7]

CC(=O)CCCCn1c(=O)c2c(ncn2C)n(C)c1=O
inactive: [1]

CC/C(=C(\c1ccccc1)c1ccc(OCCN(C)C)cc1)c1ccccc1
active: [2] 31.6 µM | [3] 25.1 µM | [6] 50.1 µM
inactive: [1]

CC(C)OC(=O)C(C)(C)Oc1ccc(C(=O)c2ccc(Cl)cc2)cc1
inactive: [1]

NC(N)=Nc1nc(CSCC/C(N)=N/S(N)(=O)=O)cs1
inactive: [1]

CC(=O)N[C@@H](CS)C(=O)O
inactive: [1]

C[N+](C)(C)CCCCCC[N+](C)(C)C
inactive: [1]
